The text below walks through data of PMC11006913.

Common to all, as to assay: PBM; 200 nM protein, PBS
Common to all, as to conditions: dsDNA, one strand shown

The target of assay [1] is NKX2-5 (Homo sapiens, UniProt P52952 125-210, R139K).
The target of assay [2] is T1, NKX2-4 (Homo sapiens, UniProt Q9H2Z4 175-261, P217L).
T1 sequence: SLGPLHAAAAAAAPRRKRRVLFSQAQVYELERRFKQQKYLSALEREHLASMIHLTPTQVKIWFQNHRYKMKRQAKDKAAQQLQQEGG

Assay [3] deals with T2, NKX2-4 (Homo sapiens, UniProt Q9H2Z4 175-261, T231S).
T2 sequence: T1 sequence with L43P, T57S

The target of assay [4] is T3, NKX2-4 (Homo sapiens, UniProt Q9H2Z4 175-261).
T3 sequence: T1 sequence with L43P

For assay [5], the target named is T4, NKX2-6 (Homo sapiens, UniProt A6NCS4 118-204, R150C).
T4 sequence: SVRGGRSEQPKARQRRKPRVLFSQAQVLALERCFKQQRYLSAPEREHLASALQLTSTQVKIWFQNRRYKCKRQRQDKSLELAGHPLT

Assay [6] has as its target T5, NKX2-6 (Homo sapiens, UniProt A6NCS4 118-204).
T5 sequence: T4 sequence with C33R

Assay [7] concerns the target T6, NKX2-4 (Homo sapiens, UniProt Q9H2Z4 175-261, R246Q).
T6 sequence: T1 sequence with L43P, R72Q

For assay [8], the target named is T7, NKX2-6 (Homo sapiens, UniProt A6NCS4 118-204, F151L).
T7 sequence: T4 sequence with C33R, F34L

Assay [9] concerns the target NKX3-2 (Homo sapiens, UniProt P78367 192-278, P234S).
Assay [10] has as its target NKX2-5 (Homo sapiens, UniProt P52952 125-210).
Assay [11] deals with NKX3-2 (Homo sapiens, UniProt P78367 192-278).
Chain of NKX3-2 (Homo sapiens, UniProt P78367 192-278) (P78367 192-278): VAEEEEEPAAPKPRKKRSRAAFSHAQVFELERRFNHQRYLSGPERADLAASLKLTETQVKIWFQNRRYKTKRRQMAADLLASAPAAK

Substitutions are numbered along the chain they refer to.

Chain of NKX2-5 (Homo sapiens, UniProt P52952 125-210, R139K) (P52952 125-210 R139K): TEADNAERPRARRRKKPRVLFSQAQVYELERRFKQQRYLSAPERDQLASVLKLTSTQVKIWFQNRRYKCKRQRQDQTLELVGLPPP
Chain of NKX2-5 (Homo sapiens, UniProt P52952 125-210) (P52952 125-210): as the sequence (P52952 125-210 R139K) above, with K15R counted along it
Chain of NKX3-2 (Homo sapiens, UniProt P78367 192-278, P234S) (P78367 192-278 P234S): as the sequence (P78367 192-278) above, with P43S counted along it

For CAAGTGGC, the binding signal in the assay with NKX2-5 [1] is 12.5 upbm affinity estimate (log intensity, higher = more binding, comparable within an allelic series); with NKX2-4 [2], 12.4 upbm affinity estimate (log intensity, higher = more binding, comparable within an allelic series); with NKX2-4 [3], 12.8 upbm affinity estimate (log intensity, higher = more binding, comparable within an allelic series); with NKX2-4 [4] it was 12.3 upbm affinity estimate (log intensity, higher = more binding, comparable within an allelic series); with NKX2-6 [5] it was 11.7 upbm affinity estimate (log intensity, higher = more binding, comparable within an allelic series); with NKX2-6 [6], 13.4 upbm affinity estimate (log intensity, higher = more binding, comparable within an allelic series). In addition, the binding signal with NKX2-4 [7] was 12.9 upbm affinity estimate (log intensity, higher = more binding, comparable within an allelic series); with NKX2-6 [8] it was 10.7 upbm affinity estimate (log intensity, higher = more binding, comparable within an allelic series); with NKX3-2 [9], 12.5 upbm affinity estimate (log intensity, higher = more binding, comparable within an allelic series); with NKX2-5 [10] it was 12.4 upbm affinity estimate (log intensity, higher = more binding, comparable within an allelic series); with NKX3-2 [11], 12.6 upbm affinity estimate (log intensity, higher = more binding, comparable within an allelic series).

As to AAGCACTT, the binding signal with NKX2-5 [1] is 12.7 upbm affinity estimate (log intensity, higher = more binding, comparable within an allelic series); with NKX2-4 [2], 12.6 upbm affinity estimate (log intensity, higher = more binding, comparable within an allelic series); with NKX2-4 [3], 12.9 upbm affinity estimate (log intensity, higher = more binding, comparable within an allelic series); with NKX2-4 [4], 12.4 upbm affinity estimate (log intensity, higher = more binding, comparable within an allelic series); in the assay with NKX2-6 [5] it was 11.8 upbm affinity estimate (log intensity, higher = more binding, comparable within an allelic series); with NKX2-6 [6], 13.5 upbm affinity estimate (log intensity, higher = more binding, comparable within an allelic series). Further, the binding signal with NKX2-4 [7] was 13.1 upbm affinity estimate (log intensity, higher = more binding, comparable within an allelic series); with NKX2-6 [8], 11 upbm affinity estimate (log intensity, higher = more binding, comparable within an allelic series); in the assay with NKX3-2 [9], 12.5 upbm affinity estimate (log intensity, higher = more binding, comparable within an allelic series); with NKX2-5 [10], 12.5 upbm affinity estimate (log intensity, higher = more binding, comparable within an allelic series); with NKX3-2 [11], 12.6 upbm affinity estimate (log intensity, higher = more binding, comparable within an allelic series).

In the case of ATTAAGTG, the binding signal with NKX2-5 [1] was 12.7 upbm affinity estimate (log intensity, higher = more binding, comparable within an allelic series); in the assay with NKX2-4 [2] it was 12.5 upbm affinity estimate (log intensity, higher = more binding, comparable within an allelic series); with NKX2-4 [3], 12.9 upbm affinity estimate (log intensity, higher = more binding, comparable within an allelic series); with NKX2-4 [4], 12.4 upbm affinity estimate (log intensity, higher = more binding, comparable within an allelic series); in the assay with NKX2-6 [5] it was 11.8 upbm affinity estimate (log intensity, higher = more binding, comparable within an allelic series); with NKX2-6 [6] it was 13.7 upbm affinity estimate (log intensity, higher = more binding, comparable within an allelic series). For the same sequence, the binding signal in the assay with NKX2-4 [7] was 13 upbm affinity estimate (log intensity, higher = more binding, comparable within an allelic series); with NKX2-6 [8], 11 upbm affinity estimate (log intensity, higher = more binding, comparable within an allelic series); with NKX3-2 [9], 12.7 upbm affinity estimate (log intensity, higher = more binding, comparable within an allelic series); with NKX2-5 [10], 12.6 upbm affinity estimate (log intensity, higher = more binding, comparable within an allelic series); with NKX3-2 [11], 12.8 upbm affinity estimate (log intensity, higher = more binding, comparable within an allelic series).

Turning to CCACTTAA, the binding signal with NKX2-5 [1] was 13.4 upbm affinity estimate (log intensity, higher = more binding, comparable within an allelic series); with NKX2-4 [2], 12.8 upbm affinity estimate (log intensity, higher = more binding, comparable within an allelic series); in the assay with NKX2-4 [3] it was 13.2 upbm affinity estimate (log intensity, higher = more binding, comparable within an allelic series); with NKX2-4 [4], 12.7 upbm affinity estimate (log intensity, higher = more binding, comparable within an allelic series); with NKX2-6 [5] it was 12.3 upbm affinity estimate (log intensity, higher = more binding, comparable within an allelic series); with NKX2-6 [6] it was 14.1 upbm affinity estimate (log intensity, higher = more binding, comparable within an allelic series). The binding signal is 13.3 upbm affinity estimate (log intensity, higher = more binding, comparable within an allelic series) with NKX2-4 [7]; 11.5 upbm affinity estimate (log intensity, higher = more binding, comparable within an allelic series) in the assay with NKX2-6 [8]; 13.2 upbm affinity estimate (log intensity, higher = more binding, comparable within an allelic series) with NKX3-2 [9]; 13.2 upbm affinity estimate (log intensity, higher = more binding, comparable within an allelic series) in the assay with NKX2-5 [10]; 13.3 upbm affinity estimate (log intensity, higher = more binding, comparable within an allelic series) with NKX3-2 [11].

With GCACTTCA, the binding signal is 12.5 upbm affinity estimate (log intensity, higher = more binding, comparable within an allelic series) in the assay with NKX2-5 [1]; 12.6 upbm affinity estimate (log intensity, higher = more binding, comparable within an allelic series) with NKX2-4 [2]; 13 upbm affinity estimate (log intensity, higher = more binding, comparable within an allelic series) in the assay with NKX2-4 [3]; 12.5 upbm affinity estimate (log intensity, higher = more binding, comparable within an allelic series) with NKX2-4 [4]; 11.7 upbm affinity estimate (log intensity, higher = more binding, comparable within an allelic series) with NKX2-6 [5]; 13.3 upbm affinity estimate (log intensity, higher = more binding, comparable within an allelic series) in the assay with NKX2-6 [6]. Moreover, the binding signal was 13.2 upbm affinity estimate (log intensity, higher = more binding, comparable within an allelic series) with NKX2-4 [7]; 11.1 upbm affinity estimate (log intensity, higher = more binding, comparable within an allelic series) in the assay with NKX2-6 [8]; 12.6 upbm affinity estimate (log intensity, higher = more binding, comparable within an allelic series) with NKX3-2 [9]; 12.4 upbm affinity estimate (log intensity, higher = more binding, comparable within an allelic series) in the assay with NKX2-5 [10]; 12.6 upbm affinity estimate (log intensity, higher = more binding, comparable within an allelic series) with NKX3-2 [11].

For the sequence ACACTTAA, the binding signal in the assay with NKX2-5 [1] was 13 upbm affinity estimate (log intensity, higher = more binding, comparable within an allelic series); in the assay with NKX2-4 [2], 12.6 upbm affinity estimate (log intensity, higher = more binding, comparable within an allelic series); with NKX2-4 [3], 13 upbm affinity estimate (log intensity, higher = more binding, comparable within an allelic series); with NKX2-4 [4] it was 12.5 upbm affinity estimate (log intensity, higher = more binding, comparable within an allelic series); with NKX2-6 [5], 12 upbm affinity estimate (log intensity, higher = more binding, comparable within an allelic series); with NKX2-6 [6], 13.8 upbm affinity estimate (log intensity, higher = more binding, comparable within an allelic series). Besides, the binding signal is 13.1 upbm affinity estimate (log intensity, higher = more binding, comparable within an allelic series) with NKX2-4 [7]; 11.5 upbm affinity estimate (log intensity, higher = more binding, comparable within an allelic series) with NKX2-6 [8]; 12.7 upbm affinity estimate (log intensity, higher = more binding, comparable within an allelic series) in the assay with NKX3-2 [9]; 12.8 upbm affinity estimate (log intensity, higher = more binding, comparable within an allelic series) with NKX2-5 [10]; 12.8 upbm affinity estimate (log intensity, higher = more binding, comparable within an allelic series) with NKX3-2 [11].
